Source: PubChem BioAssay
For some of these results: Measured potencies and affinities stand elsewhere. Records with an inconclusive call do not appear. The list shows a part of the results. Calls of active or inactive are those of the source. Unless noted, the rule behind the calls is not given here.

Columns and labels:
[1] = cytotoxicity in PAX8-dependent RMG-1 cells, dose response, cell-based, cherry-pick (AID 687029;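 active = signal drop whose fitted half-maximal concentration is at most twice the top valid dose, in every test run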;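 note: cells exposed to compound for 96 hours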)
[2] = cytotoxicity in IOSE-T80 ovarian epithelial cells, dose response, selectivity assay for PAX8 inhibitor project, cell-based, cherry-pick (AID 687032;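 active = fitted half-maximal concentration for viability loss no higher than twice the top valid dose, in every repeat run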;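 note: cells exposed to compound for 96 h before reading; 0% = neutral control wells and -100% = 2 µM mitoxantrone kill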)
[3] = non-specific cell cytotoxicity, dose response, cytotoxicity control for PAX8 inhibitor project, plate reader, dry powder samples (AID 743021)
[4] = IOSE-T80 ovarian epithelial cell cytotoxicity, dose response, cytotoxicity control for PAX8 inhibitor project, plate reader, dry powder samples (AID 743045);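 note: 0% = neutral control median and -100% = positive control median; more negative values mean more cell killing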
[5] = A2780 ovarian cancer cell cytotoxicity, dose response, cytotoxicity control, plate reader, dry powder samples (AID 743046);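 note: 0% = neutral control wells and -100% = cytotoxic reference compound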
[6] = IGROV1 ovarian cancer cell cytotoxicity, dose response, PAX8 inhibitor project, plate reader, dry powder samples (AID 743043);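 note: more negative means fewer viable cells or more cytotoxicity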
[7] = cytotoxicity in OVCAR8 ovarian cancer cells, dose response, PAX8 project, cell-based, plate reader, dry powder samples (AID 743197)
[8] = NIH:OVCAR-3 ovarian cancer cell cytotoxicity, dose response, PAX8 inhibitor project, plate reader, dry powder samples (AID 743044); settings: max activity: at 35 µM, active compounds read low unless noted
[9] = DNA binders by acridine orange displacement, dose response, counter-screen for EWS/Fli inhibitor project, biochemical, fluorescence polarization, cherry-pick (AID 720586;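 active = fitted curve reaches a 35% signal fall AC35 below twice the sample's top valid tested dose, actives reach about 48 µM in these data; inactive = the rest, including activity in the rising direction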;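 note: 0% = neutral control median and -100% = 10 µM mitoxantrone control median; lower polarization ratio signals compound binding to DNA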)
[10] = inhibitors of CMV-promoter luciferase reporter, dose response, counter-screen for Pax8 inhibitor project, cell-based, HEK293, luminescence, dry powder (AID 743020;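 active = signal-lowering compounds whose fitted half-maximal concentration is at or below twice the top tested dose in every run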;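 note: HEK293 cells stably expressing the CMV luciferase reporter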)
[11] = A549 cell cytotoxicity, dose response, cytotoxicity control, plate reader, cherry-pick, antagonist series (AID 743412);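 note: 0% = neutral control wells and -100% = positive control wells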
[12] = HepG2 cell cytotoxicity, dose response, cytotoxicity control, plate reader, cherry-pick, antagonist series (AID 743416);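 note: 0% = neutral control wells and -100% = positive control wells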
[13] = biological target: Melanocortin receptor 4 (Homo sapiens) (UniProt P32245); assay: MC4R antagonists, dose response, counter-screen for LGR2 antagonist project, cell-based, plate reader, cherry pick (AID 743444)

Cc1ccc(S(=O)(=O)N(C)C[C@H]2OCCCC[C@H](C)Oc3ccc(NS(=O)(=O)c4ccc(Cl)cc4)cc3C(=O)N([C@H](C)CO)C[C@@H]2C)cc1
inactive: outcome [1] | outcome [2] | outcome [3] | outcome [4] | outcome [5]

Cc1ccc(-c2ccc([C@H]3[C@H](CO)N4CCCCN(S(=O)(=O)c5cccc(C)c5)C[C@@H]34)cc2)cc1
inactive: outcome [1] | outcome [2] | outcome [3] | outcome [4] | outcome [5]

COc1ccc2c3c(n(C)c2c1)[C@H](CO)N(Cc1ccccc1)CC31CCN(S(=O)(=O)c2ccc(C)cc2)CC1
inactive: outcome [1] | outcome [2] | outcome [3] | outcome [4]

C[C@H](CO)N1C[C@H](C)[C@@H](CN(C)S(=O)(=O)c2ccccc2)OCCCC[C@H](C)Oc2ccc(NS(=O)(=O)c3ccc(Cl)cc3)cc2C1=O
inactive: outcome [1] | outcome [2] | outcome [3] | outcome [6] | outcome [4] | outcome [7]

C[C@@H]1CN([C@H](C)CO)C(=O)c2cc(NS(=O)(=O)c3ccc(F)cc3)ccc2O[C@@H](C)CCCCO[C@H]1CN(C)Cc1ccc(C(F)(F)F)cc1
inactive: outcome [1] | outcome [2] | outcome [3] | outcome [4] | outcome [5]

C[C@H]1CCCCO[C@H](CN(C)Cc2ccc(Cl)c(Cl)c2)[C@@H](C)CN([C@@H](C)CO)C(=O)c2cc(NC(=O)Nc3ccc(C(F)(F)F)cc3)ccc2O1
inactive: outcome [1] | outcome [2] | outcome [3] | outcome [4] | outcome [5]

NC(=NCCCCCCN=C(N)/N=C(\N)Nc1ccc(Cl)cc1)/N=C(\N)Nc1ccc(Cl)cc1
inactive: outcome [1] | outcome [2] | outcome [3] | outcome [4]

C[C@@H]1CCCCO[C@@H](CN(C)C(=O)Nc2ccc(C(F)(F)F)cc2)[C@H](C)CN([C@H](C)CO)C(=O)c2cc(NS(=O)(=O)c3cccs3)ccc2O1
inactive: outcome [1] | outcome [2] | outcome [3] | outcome [4]

COc1cccc(-c2ccc3c(c2)[C@H]2[C@H](CCN2C(=O)c2ccccc2F)[C@H](CO)N3C)c1
inactive: outcome [1] | outcome [2] | outcome [3] | outcome [4] | outcome [5]

C[C@@H]1CCCCO[C@@H](CN(C)S(=O)(=O)c2ccc(Cl)cc2)[C@H](C)CN([C@H](C)CO)C(=O)c2cc(NS(=O)(=O)c3ccc(Cl)cc3)ccc2O1
inactive: outcome [1] | outcome [2] | outcome [3] | outcome [4]

C[C@@H]1CCCCO[C@H](CN(C)Cc2ccc(C(F)(F)F)cc2)[C@H](C)CN([C@H](C)CO)C(=O)c2cc(NS(=O)(=O)c3ccc(Cl)cc3)ccc2O1
inactive: outcome [1] | outcome [2] | outcome [3] | outcome [4]

COc1ccc(S(=O)(=O)Nc2ccc3c(c2)C(=O)N([C@@H](C)CO)C[C@H](C)[C@@H](CN(C)C(=O)Nc2ccc(C(F)(F)F)cc2)OCCCC[C@@H](C)O3)cc1
inactive: outcome [1] | outcome [2] | outcome [3] | outcome [4]

C[C@@H]1CN([C@H](C)CO)C(=O)c2cc(NC(=O)Nc3ccc(F)cc3)ccc2O[C@@H](C)CCCCO[C@H]1CN(C)S(=O)(=O)c1ccccc1
inactive: outcome [1] | outcome [2] | outcome [3] | outcome [6] | outcome [4] | outcome [5] | outcome [7]

C[C@@H]1CN([C@@H](C)CO)C(=O)Cc2cc(N(C)C)ccc2O[C@H]1CN(C)Cc1ccc(C(=O)Nc2ccccc2N)cc1
inactive: outcome [1] | outcome [2] | outcome [3] | outcome [4] | outcome [5]

O=C(C[C@@H]1CC[C@@H]2[C@H](COC[C@@H](O)CN2C(=O)Nc2ccc(C(F)(F)F)cc2)O1)NC1Cc2ccccc2C1
inactive: outcome [1] | outcome [2] | outcome [3] | max activity [8] -24.5% | outcome [4] | outcome [5] | outcome [7]

C[C@H]1CN([C@@H](C)CO)S(=O)(=O)c2ccc(C#Cc3ccc(F)cc3)cc2O[C@H]1CN(C)C(=O)NC1CCCCC1
inactive: outcome [1] | outcome [2] | outcome [3] | outcome [6] | outcome [4] | outcome [5] | outcome [7]

C[C@@H]1CN([C@@H](C)CO)C(=O)Cc2cc(NC(=O)Nc3ccccc3)ccc2O[C@H]1CN(C)Cc1ccc(Oc2ccccc2)cc1
inactive: outcome [1] | outcome [2] | outcome [3] | max activity [8] -64.8% | outcome [4] | outcome [5] | outcome [7]

O=C(Nc1ccccc1)N1C[C@@H]2N[C@H](C1)[C@@H]2c1ccc(/C=C/c2ccccc2)cc1
inactive: outcome [1] | outcome [2] | outcome [3] | outcome [6] | outcome [4] | outcome [7]

Cn1nnnc1Sc1ncnc2scc(-c3ccc(F)cc3)c12
inactive: outcome [1] | outcome [2] | outcome [3] | outcome [8]

C[C@@H]1CCCCO[C@@H](CN(C)Cc2ccc(C(F)(F)F)cc2)[C@@H](C)CN([C@@H](C)CO)C(=O)c2cc(NS(=O)(=O)c3ccc(Cl)cc3)ccc2O1
inactive: outcome [1] | outcome [2] | outcome [3] | outcome [4] | outcome [5]

CC(C)CC#Cc1ccc2c(c1)O[C@@H](CN(C)S(=O)(=O)c1ccc(F)cc1)[C@@H](C)CN([C@@H](C)CO)S2(=O)=O
inactive: outcome [1] | outcome [2] | outcome [3] | outcome [4] | outcome [5]

Cc1ccc(S(=O)(=O)Nc2ccc3c(c2)C(=O)N([C@@H](C)CO)C[C@H](C)[C@@H](CN(C)C(=O)Nc2cccc4ccccc24)OCCCC[C@@H](C)O3)cc1
inactive: outcome [1] | outcome [2] | outcome [3] | outcome [6] | outcome [4] | outcome [5] | outcome [7]

C[C@@H]1CCCCO[C@H](CN(C)C(=O)Nc2ccc(C(F)(F)F)cc2)[C@@H](C)CN([C@@H](C)CO)C(=O)c2cc(NS(=O)(=O)c3ccc(Cl)cc3)ccc2O1
inactive: outcome [1] | outcome [2] | outcome [3] | outcome [4]

C[C@@H]1CN([C@@H](C)CO)S(=O)(=O)c2ccc(C#Cc3ccccc3F)cc2O[C@H]1CN(C)C(=O)c1ccc2c(c1)OCO2
inactive: outcome [1] | outcome [2] | outcome [3] | outcome [4]

Cc1ccc(S(=O)(=O)Nc2ccc3c(c2)C(=O)N([C@@H](C)CO)C[C@H](C)[C@H](CN(C)Cc2ccc(C(F)(F)F)cc2)OCCCC[C@H](C)O3)cc1
inactive: outcome [1] | outcome [2] | outcome [3] | outcome [4] | outcome [5]

C[C@H](CO)N1C[C@H](C)[C@@H](CN(C)Cc2ccc(C(F)(F)F)cc2)OCCCC[C@H](C)Oc2ccc(NS(=O)(=O)c3ccc(Cl)cc3)cc2C1=O
inactive: outcome [1] | outcome [2] | outcome [3] | outcome [4]

C[C@@H]1CN([C@H](C)CO)C(=O)c2cc(NS(=O)(=O)c3ccc(Cl)cc3)ccc2O[C@@H](C)CCCCO[C@@H]1CN(C)CC1CCCCC1
inactive: outcome [1] | outcome [2] | outcome [3] | outcome [4] | outcome [5]

C[C@@H]1CN([C@@H](C)CO)C(=O)c2c(c3ccccc3n2C)-c2ccccc2CO[C@@H]1CN(C)S(=O)(=O)c1ccc(C(F)(F)F)cc1
inactive: outcome [1] | outcome [2] | outcome [3] | max activity [8] -38.5% | outcome [4] | outcome [5] | outcome [7]

Cc1ccc(S(=O)(=O)Nc2ccc3c(c2)C(=O)N([C@H](C)CO)C[C@@H](C)[C@@H](CN(C)CC2CCCCC2)OCCCC[C@@H](C)O3)cc1
inactive: outcome [1] | outcome [2] | outcome [3] | outcome [4]

COc1ccc(S(=O)(=O)N(C)C[C@H]2Oc3cc(C#CC4CCCC4)ccc3S(=O)(=O)N([C@@H](C)CO)C[C@@H]2C)cc1
inactive: outcome [1] | outcome [2] | outcome [3] | outcome [4]

C[C@H]1CCCCO[C@H](CN(C)C(=O)Nc2ccc(C(F)(F)F)cc2)[C@@H](C)CN([C@@H](C)CO)C(=O)c2cc(NC(=O)Nc3ccccc3)ccc2O1
inactive: outcome [1] | outcome [2] | outcome [3] | outcome [4]

Cc1noc(C)c1S(=O)(=O)Nc1ccc2c(c1)CC(=O)N([C@@H](C)CO)C[C@@H](C)[C@H](CN(C)Cc1ccc(Cl)c(Cl)c1)O2
inactive: outcome [1] | outcome [2] | outcome [3] | outcome [4] | outcome [5]

CCCCCCCCn1c2c(c(=N)c3c1CCC3)CCCC2
inactive: outcome [1] | AC35 [9] | outcome [10] | outcome [3]

O=C(Nc1cccc(C(=O)O)c1)Nc1ccc2c(c1)OCO2
inactive: outcome [1] | outcome [2] | outcome [3] | outcome [11] | outcome [12]

C[C@@H]1CN([C@@H](C)CO)S(=O)(=O)c2ccc(C#Cc3ccccc3F)cc2O[C@H]1CN(C)C(=O)Cc1ccccc1
inactive: outcome [1] | outcome [2] | outcome [6] | outcome [4] | outcome [5]

NS(=O)(=O)c1ccc(CCN2C(=O)/C(=C\c3ccc(Cl)cc3)SC2=S)cc1
inactive: outcome [1] | outcome [2] | outcome [3] | outcome [5]

C[C@@H]1CCCCO[C@@H](CN(C)S(=O)(=O)c2ccccc2)[C@H](C)CN([C@H](C)CO)C(=O)c2cc(NC(=O)Nc3ccc(C(F)(F)F)cc3)ccc2O1
inactive: outcome [1] | outcome [2] | outcome [4] | outcome [5] | outcome [7]

Cn1nnnc1Sc1ncnc2scc(-c3cccc(Br)c3)c12
inactive: outcome [1] | outcome [2] | outcome [3] | outcome [12]

C[C@@H]1CN([C@@H](C)CO)C(=O)Cc2cc(NC(=O)Cc3ccccc3)ccc2O[C@H]1CN(C)Cc1ccc(-c2ccccc2)cc1
inactive: outcome [1] | outcome [2] | outcome [6] | max activity [8] -33% | outcome [4] | outcome [5] | outcome [7]

COc1ccccc1C#Cc1ccc([C@H]2[C@H](C#N)N(C(=O)C3CC3)[C@H]2CO)cc1
inactive: outcome [1] | outcome [2] | outcome [6] | outcome [4]

C[C@H](CO)N1C[C@H](C)[C@H](CN(C)Cc2ccc(C(=O)Nc3ccccc3N)cc2)Oc2ccc(N(C)C)cc2C1=O
inactive: outcome [1] | outcome [2] | outcome [3] | outcome [5]

C[C@H]1CCCCO[C@H](CN(C)S(=O)(=O)c2ccccc2)[C@@H](C)CN([C@@H](C)CO)C(=O)c2cc(NS(=O)(=O)c3ccc(Cl)cc3)ccc2O1
inactive: outcome [1] | outcome [2] | outcome [6] | outcome [4]

Nc1ccc(-c2nc3ccc(C(=O)O)cc3s2)cc1
inactive: outcome [1] | outcome [2] | outcome [11] | outcome [12]

N#C[C@H]1[C@H](c2ccc(C#Cc3ccccc3F)cc2)[C@H](CO)N1C(=O)C1CCC1
inactive: outcome [1] | outcome [2] | outcome [6] | outcome [4] | outcome [5] | outcome [7]

Oc1c(Cl)cc(Cl)c(Cl)c1Cc1c(O)c(Cl)cc(Cl)c1Cl
inactive: outcome [1] | AC35 [9] | outcome [3]

CCCC#Cc1ccc([C@H]2[C@@H](C#N)N(C(=O)C3CCCCC3)[C@H]2CO)cc1
inactive: outcome [1] | outcome [2] | outcome [6] | outcome [4]

COc1cccc(-c2ccc(C3[C@@H]4CN(C(=O)C5CC5)C[C@H]3N4)cc2)c1 (some centres not stated)
inactive: outcome [1] | outcome [2] | outcome [3] | outcome [4] | outcome [5] | outcome [11] | outcome [12] | outcome [13]
